A selection: hits, their analogues and other compounds. The true share with any hit is near 2.8%.
SENP8 block-1 – blocks the human protease SENP8; inhibition, % at 10 µM; purified SENP8, Z-RLRGG-aminoluciferin cleavage, luminescence; Q96LD8; 1.2% of 330,000 active; in the data active means inhibition above about 50%
Target sequence (Q96LD8 whole entry, looked up): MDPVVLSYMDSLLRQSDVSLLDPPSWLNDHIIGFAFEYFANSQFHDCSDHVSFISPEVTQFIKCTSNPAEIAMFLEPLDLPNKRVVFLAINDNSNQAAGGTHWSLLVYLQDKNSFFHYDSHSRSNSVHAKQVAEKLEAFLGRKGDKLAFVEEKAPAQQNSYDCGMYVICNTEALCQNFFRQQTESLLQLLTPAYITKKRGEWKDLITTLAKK
SENP6 block – blocks the human protease SENP6. Q9GZR1. Recombinant SENP6 catalytic domain, aminoluciferin luminescence. inhibition, % at 10 µM. 1.8% of 330,000 active. AID 2599;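 active means inhibition above about 50% at the single tested dose, limit read from the data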;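 further: plate controls were DMSO wells with enzyme for no effect and DMSO wells lacking enzyme for full effect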
HSP90 inh – blocks HSP90-mediated luciferase refolding in reticulocyte lysate; Rabbit reticulocyte lysate, luciferase refolding luminescence, 3 h; inhibition, % at 5.6 µM; 0.91% of 290,000 active;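 active means inhibition above the screen-wide mean plus 3 SD, computed separately per campaign, cut at about 16% in these data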;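 further: 0% = DMSO wells and 100% = 60 µM geldanamycin wells; inhibitors lower the luminescence because luciferase stays unfolded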
SENP7 inh – SENP7 protease inhibition; inhibition, % at 5 µM; 1.5% of 330,000 active; recombinant SENP7, Z-RLRGG-aminoluciferin luminescence, 40 min; Q9BQF6;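 active means inhibition above about 50% at the single test dose, limit read from the data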;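 further: plate controls were DMSO with enzyme for no effect and no enzyme buffer wells for full effect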
Target sequence (Q9BQF6 706-1050 limits assumed): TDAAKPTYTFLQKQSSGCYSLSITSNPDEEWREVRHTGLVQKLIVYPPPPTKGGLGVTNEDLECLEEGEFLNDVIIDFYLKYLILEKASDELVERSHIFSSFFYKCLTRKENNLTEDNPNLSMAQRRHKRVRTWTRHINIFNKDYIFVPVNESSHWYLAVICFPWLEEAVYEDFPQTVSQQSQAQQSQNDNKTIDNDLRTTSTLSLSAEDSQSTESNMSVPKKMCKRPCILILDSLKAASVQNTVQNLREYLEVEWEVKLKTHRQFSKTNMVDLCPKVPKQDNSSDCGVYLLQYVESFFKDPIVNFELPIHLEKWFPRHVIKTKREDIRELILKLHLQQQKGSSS
SENP8 block-2 – inhibitors of human SENP8 protease | Q96LD8 | recombinant SENP8, Nedd8 substrate fluorescence | inhibition, % at 20 µM | 0.64% of 360,000 active; in the data active means inhibition mostly above about 40%, no sharp cut-off; inactive means mostly below about 27%
Platelet DG rel – platelet dense granule release activity. 0.22% of 300,000 active. inhibition, %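 (compounds screened at 7.5 µM in platelet-rich plasma)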. human platelet-rich plasma, SFLLRN dense granule ATP release, luminescence;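 active means mean replicate score, as percent of positive control, at or above 50; inconclusive means mean below 50 but at least one replicate at or above 50; inactive means mean and every replicate below 50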
The depositor's hits bear a star.

Cc1nnc(NC(=O)CSc2cn(CCNC(=O)c3ccccc3)c3ccccc23)s1 was read as SENP8 block-1 -9, SENP6 block -8, HSP90 inh 13, SENP7 inh 10, SENP8 block-2 30 and Platelet DG rel 58*.
COc1cccc(/C=N/NC(=O)c2ccc(N3CCCC3=O)cc2)c1 was read as SENP8 block-1 -1, SENP6 block -24, HSP90 inh -3, SENP7 inh 4, SENP8 block-2 -25 and Platelet DG rel 3.
`CC(=O)c1cnc2cc(-c3ccccc3)nn2c1C` gave SENP8 block-1 -15, SENP6 block -12, HSP90 inh -1, SENP7 inh -5, SENP8 block-2 -277 and Platelet DG rel 2.
Screening N#C/C(=C\c1ccc(O)c(O)c1)C(=O)c1ccc(O)c(O)c1 returned SENP8 block-1 81*, SENP6 block 83*, SENP7 inh 45 and SENP8 block-2 11.
For CCc1ccc(NC(=O)Cn2cnc3c(=O)n(C)c(=O)n(C)c32)cc1 the results were SENP8 block-1 3, SENP6 block -15, HSP90 inh 3, SENP7 inh -4, SENP8 block-2 11 and Platelet DG rel 7.
O=c1ccn([C@@H]2O[C@H](CNS(=O)(=O)C3CC3)[C@@H](O)[C@H]2O)c(=O)[nH]1 was read as SENP8 block-2 4.
`CCOc1cc(N2CCOCC2)c(OCC)cc1NC(C)C(=O)N1CCN(CC)CC1` (stereo unspecified) gave HSP90 inh 1, SENP8 block-2 58* and Platelet DG rel 2.
`Cc1ccc(N=Cc2cc(Cc3ccccc3Cl)cc([N+](=O)[O-])c2O)c(O)c1` gave SENP8 block-1 10, SENP6 block 17, HSP90 inh 4, SENP7 inh -8, SENP8 block-2 52* and Platelet DG rel 6.
NC(=O)c1ccsc1NC(=O)c1cc(=O)c2ccccc2o1 was read as SENP8 block-1 26, SENP6 block 41, HSP90 inh -1, SENP7 inh 65* and SENP8 block-2 6.
Screening CCN(Cc1ccccc1)C(=O)COc1ccccc1 returned SENP8 block-1 -7, SENP6 block -15, HSP90 inh 0, SENP7 inh -10, SENP8 block-2 9 and Platelet DG rel -4.
CC1COCC(C)N1C1=C(Cl)C(=O)c2ccccc2C1=O (stereo unspecified) was read as SENP8 block-2 -63.
Screening CSc1ccccc1NC(=O)COc1ccc(Cl)cc1Cl returned SENP8 block-1 4, SENP6 block 25, HSP90 inh 2, SENP7 inh 8, SENP8 block-2 16 and Platelet DG rel 4.
O=[N+]([O-])c1ccc(N=Nc2c(Cl)cc(O)cc2Cl)cc1 was read as HSP90 inh -2, SENP8 block-2 37 and Platelet DG rel 73*.
COC(=O)c1ccc(N=NNc2ccc(C(=O)OC)cc2)cc1 was read as SENP8 block-1 -12, SENP6 block -21, HSP90 inh 16*, SENP7 inh 0, SENP8 block-2 -1 and Platelet DG rel -6.
COc1ccc(NC(=O)Nc2ccc(F)c(F)c2)c(OC)c1 was read as SENP8 block-1 -4, SENP6 block -5, HSP90 inh -5, SENP7 inh 1, SENP8 block-2 22 and Platelet DG rel -1.
For O=C(COc1ccc(Cl)cc1)Nc1ccc(Cl)cn1 the results were SENP8 block-1 -9, SENP6 block 7, HSP90 inh -4, SENP7 inh 12, SENP8 block-2 32 and Platelet DG rel 3.
`Cc1nc2sccn2c(=O)c1S(=O)(=O)NC(C)c1ccccc1` (stereo unspecified) gave SENP8 block-1 -7, SENP6 block -10, HSP90 inh -3, SENP7 inh -15, SENP8 block-2 -160 and Platelet DG rel 63*.
`COC(=O)c1sc(NC(=O)c2ccoc2C)nc1C` gave HSP90 inh 1, SENP8 block-2 18 and Platelet DG rel 57*.
`CC(=O)Nc1ccc(NC2=C(Cl)C(=O)c3ccccc3C2=O)cc1` gave SENP8 block-1 24, SENP6 block 12, HSP90 inh -4, SENP7 inh 10 and Platelet DG rel 3.
c1ccc(-c2cc3cc4c(cc3cn2)OCO4)cc1 was read as SENP8 block-1 80*, SENP6 block 86*, SENP7 inh 90* and SENP8 block-2 -24.
Screening CCN1C(=O)Nc2cccc3cccc1c23 returned SENP8 block-1 7, SENP6 block -1, SENP7 inh -1, SENP8 block-2 -76 and Platelet DG rel 59*.
`Cc1cccn2c(=O)c3cc(C(=O)NC4CCCC4)c(=N)n(CCCN4CCOCC4)c3nc12` gave SENP8 block-1 7, SENP6 block 5, HSP90 inh 1, SENP7 inh 0, SENP8 block-2 -321 and Platelet DG rel 11.
For O=C(Nc1sc2c(c1C(=O)O)CCCC2)c1ccc(Cl)cc1 the results were SENP8 block-1 78*, SENP6 block 89*, HSP90 inh 4, SENP7 inh 37, SENP8 block-2 -120 and Platelet DG rel -7.
CCN1C(=O)C2(C(C(=O)c3cc4ccccc4o3)=C(O)C(=O)N2CCCN2CCOCC2)c2ccccc21 (stereo unspecified) was read as SENP8 block-1 8, SENP6 block -11, HSP90 inh 2, SENP7 inh 5, SENP8 block-2 -47 and Platelet DG rel 7.
`O=C(Nc1sc2c(c1C(=O)O)CCC2)c1cccs1` gave SENP8 block-1 92*, SENP6 block 90*, HSP90 inh 0, SENP7 inh 44, SENP8 block-2 -73 and Platelet DG rel 13.
Screening CCn1nc(C(=O)NNS(=O)(=O)c2ccc(C)cc2)c2ccccc2c1=O returned SENP8 block-1 2, SENP6 block 2, SENP7 inh -2 and SENP8 block-2 5.
O=[N+]([O-])c1ccc(O)c(/C=N/Nc2nn[nH]n2)c1 was read as SENP8 block-1 0, SENP6 block 1, HSP90 inh 4, SENP7 inh -2, SENP8 block-2 7 and Platelet DG rel -4.
N#Cc1cc2c(nc1SCc1nc3ccccc3[nH]1)CCC2 was read as SENP8 block-1 54*, SENP6 block 81*, HSP90 inh 15, SENP7 inh 12 and Platelet DG rel 1.
`Cc1cccc(C)c1NC(=O)C1c2ccccc2OCC(=O)N1CCc1ccccc1` (stereo unspecified) gave SENP8 block-2 16.
Screening CCOc1cc(N2CCOCC2)c(OCC)cc1NC(=O)CSc1cccc[n+]1[O-] returned SENP8 block-1 -12, SENP6 block -7, HSP90 inh 2, SENP7 inh -12, SENP8 block-2 47* and Platelet DG rel 0.
Screening CN1CCC/C1=C/C=C1\SC(=S)NC1=O returned HSP90 inh 5 and SENP8 block-2 82*.
